Data published in PubChem BioAssay.
Potency and affinity values are given separately. Inconclusive results are not listed. Calls of active or inactive are those of the source.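 How the source made its calls, unless noted: active means a dose-response fit showing signal loss, with half-maximal concentration no higher than twice the top tested dose; inconclusive means flat fit between 30% and 70% signal loss, or poor fit; inactive means the rest.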

Assays:
[1] = Cryptococcus neoformans growth inhibition, dose response, Alamar Blue, cherry-picks (AID 686998;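 active means falling signal with fitted half-maximal potency no higher than twice the top valid tested dose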)
[2] = inducers of Cryptococcus neoformans cell lysis, dose response, AK release luminescence, cherry-picks (AID 687000;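 active means fitted dose curve reaches 40% lysis signal rise at or below the highest valid concentration tested for that sample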;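 further: luminescent detection of adenylate kinase leaking from lysed yeast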)
[3] = HepG2 cell cytotoxicity, dose response, cytotoxicity control, cherry-picks, set 2 (AID 687002)
[4] = HeLa cell cytotoxicity, dose response, cytotoxicity control, ATP luminescence, cherry-pick samples (AID 687004;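 active means a fitted half-maximal concentration no higher than twice the top valid tested dose, with signal falling as cells die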)

Measured: outcome

CCCC(=O)N1CCCC1(C)C(=O)Nc1ccc(C)c(C)c1 (stereo not given)
inactive: [1] | [2] | [3] | [4]

CO[C@@H]1CC[C@@H]2CCOc3c(C#N)cccc3C(=O)N(C)C[C@H](c3ccccc3)CC(=O)N(C)C[C@@H]1O2
inactive: [1] | [2] | [3] | [4]

Cc1noc(C)c1NC(=O)N(C)C[C@@H]1Oc2ccc(NC(=O)C3CC3)cc2CC(=O)N([C@H](C)CO)C[C@@H]1C
inactive: [1] | [2] | [3] | [4]

O=C(CSc1ncnc2c1cnn2-c1ccc(F)cc1)NC1CCCC1
inactive: [1] | [2] | [3] | [4]

C[C@@H](O)C#Cc1ccc([C@@H]2[C@H](CO)N3CCCCN(CC4CC4)C[C@@H]23)cc1
inactive: [1] | [2] | [3] | [4]

CC(C)NC(=O)Nc1cccc2c1O[C@H](CN(C)C)[C@H](C)CN([C@@H](C)CO)C2=O
inactive: [1] | [2] | [3] | [4]

Cc1cc(C)c(NC(=O)C2CCCCN2C)c(C)c1 (stereo not given)
inactive: [1] | [2] | [3] | [4]

COc1ccc(N2CCN(C(=O)CSc3ncnc4c3cnn4-c3ccc(OC)cc3)CC2)cc1
inactive: [1] | [2] | [3] | [4]

O=C(C[C@H]1C[C@@H]2c3cc(NC(=O)c4cccnc4)ccc3O[C@@H]2[C@@H](CO)O1)NCCc1ccccc1
inactive: [1] | [2] | [3] | [4]

Cc1cc(C(=O)NC(=S)Nc2ccccc2N2CCCC2)ccc1[N+](=O)[O-]
inactive: [1] | [2] | [3] | [4]

CCCC(=O)Nc1ccc2c(c1)OC[C@@H](C)N(Cc1cncnc1)C[C@@H](C)[C@@H](OC)CN(C)C2=O
inactive: [1] | [2] | [3] | [4]

C[C@H]1CN([C@@H](C)CO)C(=O)c2cc(C#Cc3ccccn3)cnc2O[C@H]1CN(C)Cc1ccncc1
inactive: [1] | [2] | [3] | [4]

CC(C)NC(=O)N(C)C[C@@H]1OCCCC[C@@H](C)Oc2ccc(NC(=O)c3ccccc3)cc2C(=O)N([C@H](C)CO)C[C@H]1C
inactive: [1] | [2] | [3] | [4]

C[C@H](CO)N1C[C@H](C)[C@H](CN(C)C(=O)Nc2ccc3c(c2)OCO3)Oc2ncc(-c3ccc(F)cc3)cc2C1=O
inactive: [1] | [2] | [3] | [4]

Cc1ccc(S(=O)(=O)Nc2ccc3c(c2)C(=O)N([C@@H](C)CO)C[C@H](C)[C@H](CN(C)C(=O)Nc2ccc(C(F)(F)F)cc2)O3)cc1
inactive: [1] | [2] | [3] | [4]

CN1CCN(C(=O)C[C@@H]2CC[C@H]3[C@@H](COC[C@H](O)CN3C(=O)Cc3ccccc3)O2)CC1
inactive: [1] | [2] | [3] | [4]

CNC[C@@H]1OCCCC[C@H](C)Oc2ccc(NC(=O)NC(C)C)cc2C(=O)N([C@H](C)CO)C[C@H]1C
inactive: [1] | [2] | [3] | [4]

CCC(=O)N[C@H]1C=C[C@@H](CC(=O)OC)O[C@@H]1CO
inactive: [1] | [2] | [3] | [4]

O=C(C[C@@H]1CC[C@@H]2[C@H](COC[C@H](O)CN2Cc2cccc(C(F)(F)F)c2)O1)NCc1ccc(Cl)cc1
inactive: [1] | [2] | [3] | [4]

CCCNC(=O)N1[C@H](CO)[C@@H](c2ccc(C3=CCCC3)cc2)[C@@H]1CN(C)C(C)=O
inactive: [1] | [2] | [3] | [4]

O=C(C[C@@H]1C=C[C@@H](NC(=O)c2cccc(F)c2)[C@H](CO)O1)NCCN1CCCC1
inactive: [1] | [2] | [3] | [4]

Cc1ccccc1S(=O)(=O)N[C@H]1CC[C@H](CCNS(=O)(=O)c2cccc(F)c2)O[C@H]1CO
inactive: [1] | [2] | [3] | [4]

Cc1cc(C)c(NC(=O)C2CCCN2CCO)c(C)c1 (stereo not given)
inactive: [1] | [2] | [3] | [4]

CCC(=O)N1[C@@H]2Cn3c(ccc(C4=CCCCC4)c3=O)[C@H]1[C@@H](C(=O)N[C@H](C)c1ccccc1)[C@@H]2CO
inactive: [1] | [2] | [3] | [4]

CCC(C)(C(=O)NC1CCCCC1)N(C(=O)C1CCC(=O)N1)c1ccc(C)cc1 (stereo not given)
inactive: [1] | [2] | [3] | [4]

O=C(C[C@H]1C[C@H]2c3cc(NC(=O)C4CCC4)ccc3O[C@H]2[C@@H](CO)O1)NCc1cccc(F)c1
inactive: [1] | [2] | [3] | [4]

CC(C)NC(=O)Nc1ccc2c(c1)C(=O)N([C@@H](C)CO)C[C@H](C)[C@@H](CN(C)C(=O)CCC(F)(F)F)OCCCC[C@H](C)O2
inactive: [1] | [2] | [3] | [4]

Cc1ccc(NC(=O)C2(C)CCN2C(=O)C2CCCCC2)cc1C (stereo not given)
inactive: [1] | [2] | [3] | [4]

C[C@@H]1CN([C@H](C)CO)C(=O)c2cc(C#CC(C)(C)O)cnc2O[C@@H]1CN(C)Cc1cncnc1
inactive: [1] | [2] | [3] | [4]

COCC(=O)N(C)C[C@@H]1Oc2ncc(C#CCC3CCCC3)cc2C(=O)N([C@@H](C)CO)C[C@H]1C
inactive: [1] | [2] | [3] | [4]

CNC[C@H]1Oc2c(NS(=O)(=O)c3cccs3)cccc2C(=O)N([C@H](C)CO)C[C@@H]1C
inactive: [1] | [2] | [3] | [4]

COc1cccc(S(=O)(=O)N2C[C@@H](O)COC[C@@H]3O[C@H](CC(=O)N4CCN(C)CC4)CC[C@H]32)c1
inactive: [1] | [2] | [3] | [4]

O=C(CN(c1ccccc1)S(=O)(=O)c1ccc(F)cc1)NC1CCS(=O)(=O)C1 (stereo not given)
inactive: [1] | [2] | [3] | [4]

CCCN(C)C[C@@H]1OCCCC[C@H](C)Oc2ccc(NS(=O)(=O)c3ccc(C)cc3)cc2C(=O)N([C@H](C)CO)C[C@@H]1C
inactive: [1] | [2] | [3] | [4]

C[C@@H]1CCCCO[C@H](CN(C)Cc2ccncc2)[C@@H](C)CN([C@@H](C)CO)C(=O)c2cc(NC(=O)Nc3ccccc3)ccc2O1
inactive: [1] | [2] | [3] | [4]

CC(C)(C)SCCNC(=O)CN(c1ccccc1)S(=O)(=O)c1ccc(F)cc1
inactive: [1] | [2] | [3] | [4]

CC(C)C#Cc1ccc2c(c1)O[C@H](CN(C)C(=O)Cc1ccccn1)[C@H](C)CN([C@H](C)CO)S2(=O)=O
inactive: [1] | [2] | [3] | [4]

CCC(C)(C(=O)NC1CCCCC1)N(C(=O)C1CCC(=O)N1)c1ccccc1 (stereo not given)
inactive: [1] | [2] | [3] | [4]

CC=Cc1ccc2n(c1=O)C[C@H]1[C@H](CO)[C@@H](C(=O)N3CCOCC3)N(CC3CC3)[C@@H]21 (mixture of isomers)
inactive: [1] | [2] | [3] | [4]

O=C(c1ccco1)N1N=C(c2cccs2)CC1c1ccccc1O (stereo not given)
inactive: [1] | [2] | [3] | [4]

CCC(=O)Nc1ccc2c(c1)C(=O)N(C)C[C@@H](OC)[C@H](C)CN[C@@H](C)CO2
inactive: [1] | [2] | [3] | [4]

C[C@H](NC(=O)C[C@@H]1C=C[C@H](NC(=O)CN2CCOCC2)[C@@H](CO)O1)c1ccccc1
inactive: [1] | [2] | [3] | [4]

CCCCN1CCCCC1C(=O)Nc1c(C)cccc1C (stereo not given)
inactive: [1] | [2] | [3] | [4]

COc1cccc(-c2cn(CC[C@@H]3CC[C@H](NC(C)=O)[C@@H](CO)O3)nn2)c1
inactive: [1] | [2] | [3] | [4]

Cc1noc(C)c1NC(=O)N(C)C[C@@H]1Oc2ccc(NC(=O)NC(C)C)cc2CC(=O)N([C@H](C)CO)C[C@H]1C
inactive: [1] | [2] | [3] | [4]

Cc1noc(C)c1NC(=O)Nc1ccc2c(c1)C(=O)N([C@H](C)CO)C[C@H](C)[C@H](CN(C)CC1CCCCC1)O2
inactive: [1] | [2] | [3] | [4]

CO[C@H]1CC[C@H]2CCOc3c(C#N)cccc3C(=O)N(C)C[C@@H](C)C(=O)N(C)C[C@H]1O2
inactive: [1] | [2] | [3] | [4]

C/C=C/c1ccc([C@@H]2[C@@H](CNC(=O)c3ccccc3)N(C(C)=O)[C@H]2CO)cc1
inactive: [1] | [2] | [3] | [4]

C[C@H]1CN([C@@H](C)CO)C(=O)c2cc(Br)cnc2O[C@@H]1CN(C)Cc1ccccn1
inactive: [1] | [2] | [3] | [4]

CO[C@H](CN(C)Cc1cc(F)ccc1F)[C@@H](C)CN([C@@H](C)CO)S(=O)(=O)c1ccc(F)cc1
inactive: [1] | [2] | [3] | [4]

CO[C@@H]1CN(C)C(=O)c2ccc(NC(=O)C3CC3)cc2OC[C@H](C)N(Cc2ccc(F)cc2)C[C@H]1C
inactive: [1] | [2] | [3] | [4]

COc1ccc(CN(C)C[C@@H]2Oc3c(NC(=O)Nc4cccc5ccccc45)cccc3C(=O)N([C@@H](C)CO)C[C@@H]2C)cc1
inactive: [1] | [2] | [3] | [4]

C[C@@H]1CN([C@@H](C)CO)C(=O)c2cc(NC(=O)Nc3ccc(F)cc3)ccc2O[C@@H](C)CCCCO[C@H]1CN(C)S(=O)(=O)c1ccccc1
inactive: [1] | [2] | [3] | [4]

Cc1ccc(S(=O)(=O)Nc2ccc3c(c2)C(=O)N([C@@H](C)CO)C[C@@H](C)[C@@H](CN(C)S(=O)(=O)c2ccc(Cl)cc2)OCCCC[C@H](C)O3)cc1
inactive: [1] | [2] | [3] | [4]

C[C@H](CO)N1C[C@H](C)[C@H](CN(C)C(=O)NC2CCCCC2)OCCCC[C@H](C)Oc2ccc(NC(=O)C3CCCCC3)cc2C1=O
inactive: [1] | [2] | [3] | [4]
